Each structure is given as a SMILES string. About 83,000 compounds went through this panel and 20% of them were active in at least one assay; those are over-represented in the sample as a whole.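 Testing used 96-well plates and a 48-hour single-concentration exposure. Example: -40 means 40% of the starting cells died.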 Active and inactive are the calls of the source. The calls were made as follows: active = growth percent below 10; inactive = the rest.

The source of these data is PubChem BioAssay (NCI).

This test relates to MDA-MB-468 breast. The test is described as follows: NCI-60 one-dose screen, 48 h (100 = growth as untreated, 0 = no growth, -100 = all killed). The note with it: 10 µM unless noted.
Take `C=C1CCC2(C#N)[C@H]3[C@H](CC[C@@H]2C)[C@@H](C)C[C@@H](CC(C)(C)NC(=O)CN2CCC2=O)[C@H]13` (stereo not given in full): the growth was 58% (inactive).

Take `CSc1ccc2c(c1)C(N1CCN(C)CC1)Cc1ccccc1S2` (stereo not given): the growth was -66.4% (active). Next, `Nc1ccccc1NC(=O)c1ccc(CCCC(=O)Nc2ccc(C3CC3N)cc2)cc1` (stereo not given): -4.41% (active). Next, `O=C1/C(=C/c2cccc(Br)c2)COc2ccc(O)c(O)c21`: -47.5% (active). `N#Cc1c(NCc2ccccc2I)sc2c1CCCCC2`: the growth is 97.1% (inactive).

In the case of `O=C1C2=C(Nc3cc(Cl)ccc3N2)OC1c1c[nH]c2ccc(COc3ccccc3)cc12` (stereo not given), the growth is 48.2% (inactive). Next, `COc1cc(C2Nc3ccccc3S2)cc(CN2CCOCC2)c1O` (stereo not given): 26.3% (inactive); `CCCC(CCC)(C(N)=O)C(=O)O`: 105% (inactive). Take `Cc1cc(C)c(C#N)c(SCC(=O)c2sc3c(C#N)c(C)cc(C)[n+]3c2[O-])n1`: the growth is 4.32% (active). On to `COc1cc(CNC(=O)CSc2nc3ccccc3c(=O)n2Cc2cc(OC)c(OC)c(OC)c2)cc(OC)c1OC`, for which the growth was 91.7% (inactive).

For the compound `O=[N+]([O-])c1ccc(O)cc1Br`, the growth was 106% (inactive). Next, `CCOC(=O)C1=C(N)Oc2c(sc3c(C)cccc23)C1c1ccc(F)cc1` (stereo not given): 6.58% (active). Next, `COc1ccc(C2CC(c3ccc4ccccc4c3)=NN2/C=C2\SC(=S)N(NC(=O)Cc3ccccc3Nc3c(Cl)cccc3Cl)C2=O)cc1` (stereo not given): 7.11% (active); `C#Cc1cccc(Nc2nc3cc([N+](=O)[O-])ccc3nc2Nc2ccc(O)cc2)c1`: 27.1% (inactive); `O=C(Cn1ccc(=O)[nH]c1=O)c1ccc([N+](=O)[O-])o1`: 44.4% (inactive).

As to `O=C(NCCCCNC(=O)OCc1ccc2c(Cl)cc(Cl)c(O)c2n1)OCc1ccc2c(Cl)cc(Cl)c(O)c2n1`, the growth is -5.78% (active). On to `C=CCSc1nc2ccccc2cc1/C=N/O`, for which the growth was 82% (inactive). Take `Nc1nc(Nc2ccccc2)c(C=Nc2ccccc2)c(=O)[nH]1`: the growth is 99.6% (inactive).

As to `CCCCCC(=O)Oc1ccc(/C(=C(\C)c2ccc(OC)cc2)c2ccc(OCCN3CCCCC3)cc2)cc1`, the growth is 85.3% (inactive). For `OC(c1ccccc1)c1ccccn1` (stereo not given), the growth was 103% (inactive). Next, `O=C1NC(=O)C(Cn2cnc3ccccc32)N1` (stereo not given): 99% (inactive). To `O=C(NO)c1ccc(Cn2c(=O)n(-c3ccccc3)c(=O)c3ccccc32)cc1` belongs 16.9% (inactive); to `Cc1c2c(nn1C(=O)c1nn(-c3ccc(Cl)cc3)cc1O)-c1ccccc1CC2`, 13.9% (inactive). For `O=C1Nc2ccc(Br)cc2/C1=N\N=C/c1cn(Cc2ccccc2)c2ccccc12`, the growth was -43% (active).

As to `O=C1/C(=C/c2ccc(F)cc2)CN(C(=O)CCN2CCC(=NO)CC2)C/C1=C\c1ccc(F)cc1`, the growth was -41.6% (active). Next, `C/C(=C\c1cc(Cl)ccc1OCC(=O)O)[N+](=O)[O-]`: 112% (inactive); `COc1ccc(C(=O)C(C)Br)cc1OC` (stereo not given): 77.6% (inactive).

`COC(=O)N/N=C/c1c[n+]([O-])c2ccccc2[n+]1[O-]`: the growth is 110% (inactive). `Cc1ccc(C[P+](c2ccccc2)(c2ccccc2)c2ccccc2)cc1`: the growth is -12.9% (active). To `Cc1nc([P+](c2ccccc2)(c2ccccc2)c2ccccc2)c(N2CCCCC2)o1` belongs 0.108% (active); to `O=[N+]([O-])c1cc(CCl)ccc1OCCBr`, 92.4% (inactive); to `Clc1ccc2c(NCCNc3nc(N4CCCCC4)nc4ccccc34)ccnc2c1`, -31.7% (active). As to `C1=C(Cc2ccccc2)n2cnc3ncnc(c32)S1`, the growth is -11.8% (active). With `COc1nc2ccc(C)cc2cc1-c1nc2c(cnn2-c2ccccc2)c(=O)[nH]1`, the growth is 69.4% (inactive). On to `COc1cc(F)c(/C=C/c2cc(/C=C/c3cc(OC)c(OC)cc3F)on2)cc1OC`, for which the growth is 77.6% (inactive). To `CCCCNC(=O)Oc1ccc(/C(=C(/C)Cc2ccc(OC)cc2)c2ccc(OCCN3CCCCC3)cc2)cc1` belongs 60.1% (inactive). Consider `COc1ccc(/C=C/C(=O)c2cc3c(N)c(C(=O)Nc4ccccc4Cl)sc3nc2C)cc1`, for which the growth is 5.35% (active). As to `CCc1ccc(-c2nnc(COc3ccc(-c4nc5ccccc5[nH]4)cc3OC)o2)cc1`, the growth is 86.9% (inactive). As to `Nc1ccc(-c2ccc(-c3ccccc3N)c3[nH]c4ccccc4c23)cc1`, the growth is -5.32% (active).

For the compound `CC1(C)CC[C@]23CC[C@]4(C)[C@H](CC[C@@H]5[C@@]6(C)CC[C@H](N)C(C)(C)[C@@H]6CC[C@]54C)[C@H]2[C@H]1OC3`, the growth was 0.703% (active).
